# Reference: PubChem BioAssay AID588342 (National Center for Advancing Translational Sciences (NCATS), 2011)
# The whole screen tested about 360,000 compounds, of which about 25,000 (6.9%) were called active. Not shown: some 9% with an inconclusive outcome. This is one part of a sample in which actives are shown more often than they occur. Unmarked numbers belong to inactive results. Calls follow the shape of the dose curve; as a rule, active = well fitted inhibition curve with a large enough effect; inconclusive = small, poorly fitted or top-dose-only effect; inactive = flat fitted curve, though single readings scatter.
# Target: Luciferin 4-monooxygenase (Photinus pyralis) (UniProt P08659)
# Sequence (P08659 whole entry, looked up): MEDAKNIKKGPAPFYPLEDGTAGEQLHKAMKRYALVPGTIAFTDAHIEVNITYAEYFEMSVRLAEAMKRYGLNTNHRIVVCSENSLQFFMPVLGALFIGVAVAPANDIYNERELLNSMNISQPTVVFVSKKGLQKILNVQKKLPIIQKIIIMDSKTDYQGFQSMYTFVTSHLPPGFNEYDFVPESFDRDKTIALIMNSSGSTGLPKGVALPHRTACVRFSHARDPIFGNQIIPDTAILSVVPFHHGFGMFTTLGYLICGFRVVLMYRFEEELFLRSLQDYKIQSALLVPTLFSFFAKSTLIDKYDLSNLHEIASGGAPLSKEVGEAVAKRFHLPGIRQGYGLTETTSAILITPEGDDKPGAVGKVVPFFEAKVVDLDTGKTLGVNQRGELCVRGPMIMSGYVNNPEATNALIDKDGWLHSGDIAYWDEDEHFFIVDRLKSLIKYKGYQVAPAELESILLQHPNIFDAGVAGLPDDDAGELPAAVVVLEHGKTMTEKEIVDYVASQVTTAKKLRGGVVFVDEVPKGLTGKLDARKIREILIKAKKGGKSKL
# Assay: qHTS profiling assay for firefly luciferase inhibitor/activator using purifed enzyme and Km concentrations of substrates (counterscreen for miR-21 project); also: nearly all actives have a fitted effect of over 55% in size;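 as to activity change, negative = inhibition: plate controls were vehicle for no effect and reference inhibitor for full effect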
# Conditions: purified FLuc, luminescence inhibition; series mostly up to 57.5 µM; activity change, negative = inhibition: at the top concentration
# How it was run: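 Purified P. pyralis luciferase (10nM final) with 10uM D-luciferin and 10uM ATP (Km levels) in 50mM Tris acetate pH 7.5, 10mM Mg acetate, 0.01% Tween-20, 0.05% BSA; qHTS 6-point titration, ~60 µM downward; luminescence read.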
# Potency is read from the fitted curve at half-maximal effect.
Structure (SMILES),"activity change, negative = inhibition [%]",Potency
Cc1ccc(NC(=O)COc2ccc(/C=N\NC(=O)c3cccnc3)cc2)cc1C,-8.22,–
Cc1nnc(C)n1/N=C/c1ccc(C(C)C)cc1,-14.6,–
COc1ccc(/C=C/C(=O)Nc2ccc3c(c2)OCCO3)cc1OC,–,23.9 µM (active)
Cc1ccc(C2(C)NC(=O)N(CC(=O)Nc3ccccc3C(=O)N3CCCCC3)C2=O)cc1 (configuration not stated),0.472,–
CCOc1ccc(-c2cc3nc(C4CCN(C(=O)OC(C)(C)C)CC4)c(C(=O)Nc4ccc(C(=O)OC)cc4)cn3n2)cc1,-8.05,–
Nc1c(N(Cc2ccco2)C(=O)c2cccc(F)c2)c(=O)[nH]c(=O)n1Cc1ccccc1,2.26,–
COc1ccc(NC(=O)CCCNC(=O)Cn2cnc3sc4c(c3c2=O)CCCC4)cc1OC,1.63,–
CCOC(=O)c1cccc(NS(=O)(=O)c2cn(C)c(C)n2)c1,-2.62,–
CCOC(=O)N1CCc2c(sc(NCc3cccc(F)c3)c2C(=O)Nc2ccccc2OCC)C1,-18.1,–
Cc1ccc(C(=O)CNc2ccc(F)cc2)cc1,–,4.78 µM (active)
CCS(=O)(=O)N1CCc2cc(C(=O)NCc3ccc(C)cc3)ccc21,-5.13,–
CC1CCCCN1S(=O)(=O)c1ccc(S(=O)(=O)N(CC(=O)Nc2ccccc2)Cc2cccs2)cc1 (configuration not stated),1.69,–
O=C(CCc1nc2ccccc2c(=O)[nH]1)OCC(=O)c1cccc(Cl)c1,7.71,–
O=C1c2ccccc2C(=O)N1Cc1cc(-c2ccccc2Cl)no1,-14,–
Cc1cccc(OCC(=O)NCCCNC(=O)c2ccccn2)c1,-1.63,–
C=CCC1(CC=C)CCCN1C(=O)c1cc(COc2ccc(-n3cncn3)cc2)on1,-3.43,–
O=C(CSC(=S)N1CCOCC1)c1cc(Br)cc(Br)c1O,-14.9,–
COc1ccc(C(F)(F)F)cc1NC(=O)c1sc2nc(-c3cccs3)ccc2c1N,-1.38,–
CCCn1c(=N)n(CC(O)COc2ccccc2OC)c2ccccc21 (configuration not stated),0.404,–
O=C(NCCCO)C(=O)Nc1c2c(nn1-c1ccccc1)CSC2,-8.71,–
Cc1onc(-c2ccccc2)c1C(=O)NNC(=S)NC(=O)c1ccc(F)cc1,1.17,–
Cc1ccc(C(=O)Nc2ccccc2F)cc1S(=O)(=O)N1CCOCC1,-1.59,–
Cc1ccc(-c2csc(NC(=O)c3cccs3)n2)cc1,–,10.7 µM (active)
O=C(c1cc(-c2cccs2)on1)N1CCCCC1,–,23.9 µM (active)
COCCNC(=O)CSc1nc(-c2ccccc2)[nH]c1-c1ccc(C)cc1,-6.21,–
Cc1ccc2nc(COc3cccc(NC(=O)c4cccc(Cl)c4)c3)cc(=O)n2c1,-1.22,–

Structure (SMILES),"activity change, negative = inhibition [%]",Potency
Cc1ccc(C(=O)N2c3ncnn3C3(CCCCC3)[C@@H]3CCCC[C@@H]32)cc1,-11.4,–
COc1ccc(-c2nnc(SCC(=O)Nc3ccccc3C)o2)cc1OC,6.06,–
O=C(Nc1ccccc1)Nc1nnc(COc2ccccc2F)s1,-1.08,–
CCCn1nc(NS(=O)(=O)c2ccccc2)c2cc3cc(C)ccc3nc21,–,16.9 µM (active)
O=C(O)/C=C/C(=O)NNc1ccc([N+](=O)[O-])cc1,-2.77,–
CCOC(=O)N1CCc2c(sc3c2C(=O)NC(c2ccccc2F)N3)C1 (configuration not stated),-9.86,–
CCOC(=O)CNC(=O)c1nn(-c2cccc(OC)c2)c(=O)c2ccccc12,-18.1,–
CCOC(=O)C(=O)Nc1nc(-c2ccccc2)c(CC)s1,3.83,–
CCOC(=O)N1CCC(NC(=O)c2cnn3ccccc23)CC1,-0.69,–
O=C(Nc1cc(C(F)(F)F)ccc1Cl)c1nc2ccccc2nc1N1CCCCC1,0.203,–
Cc1ccccc1Nc1nc(N)nc(CSc2ccccc2)n1,–,2.13 µM (active)
Cc1ccc2nc(-c3ccc(NC(=O)c4cccnc4)cc3)oc2c1,–,5.36 µM (active)
CC(C)(C)OC(=O)N1CCC(c2c(C(=O)N3CCc4ccccc4C3)cnn2-c2ccc(F)cc2)CC1,-7.72,–
CCn1c2c(c(=O)n3ncc(C(=O)N4CCN(c5ccccc5)CC4)c13)CN(Cc1ccc(OC)cc1)CC2,-2.48,–
Cc1c(NC(=O)C(=O)N/N=C/c2cccs2)c(=O)n(-c2ccccc2)n1C,-7.6,–
CC(=O)Nc1cccc(Nc2nc(-c3cccs3)nc3ccccc23)c1,–,23.9 µM (active)
Cc1ccc(C)c(NC(=O)C(c2ccccc2)N2CCN(CC(=O)NC3CC3)CC2)c1 (configuration not stated),5.73,–
COc1ccc(Cn2c(C(=O)O)c(CNCc3cccc(OC)c3)c3ccc(C)cc32)cc1,2.05,–
COc1ccc(NC(=O)c2ccc3nc(C(C)C)oc3c2)cc1OC,-17.7,–
COc1cc(/C=N/NC(=O)c2cc(C)n(-c3ccc(F)cc3)c2C)cc(OC)c1O,–,15.1 µM (active)
CC(OC(=O)c1ccc(NS(=O)(=O)c2ccc3[nH]c(=O)[nH]c3c2)cc1)C(=O)Nc1cccc(Cl)c1Cl (configuration not stated),2.36,–
Cc1noc(C)c1/C=N/Nc1ccc2ccccc2n1,–,1.69 µM (active)
COc1ccc(N(CC(=O)NC(C)(C)C)C(=O)c2ccco2)cc1,1.44,–
CCOc1ccc(N=C2NC(=O)S/C2=C\c2ccc(O)cc2)cc1,-7.47,–
CCn1c(COc2c(C)cccc2C)nnc1SCc1nc2ccccc2c(=O)[nH]1,7.76,–
CCCC(NS(=O)(=O)c1ccc(OC)cc1)C(=O)O (configuration not stated),-1.49,–
